HepG2 tox: counter-screen for TGF-b inhibitors: cytotoxicity in HepG2 cells; HepG2 CAGA-GFP viability, ATP luminescence, 18 h; AID 588856; Potency, µM (series often up to 46.1 µM), for inactives: at the top dose activity change, negative = cytotoxicity, usual class: cytotoxic; 410,000 compounds, 0.76% hits; note: potency is the fitted concentration of half-maximal effect
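HepG2 CAGA-GFP cells (1000/well, DMEM with 1% FBS) received compound, then TGF-beta at 500 pg/mL final, and were incubated 18 hours at 37 degrees C. Viability was read by CellTiter-Glo luminescence. Media-only wells were set as complete cell-killing and DMSO as no toxicity.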
IL1B secr inh: inflammasome signaling inhibition, IL-1 beta readout; AID 743279; THP-1 LPS/ATP IL-1B secretion, AlphaLISA, 16 h; active compounds read low; activity change, % at 57.5 µM; 360,000 compounds, 4.7% hits; in the data active = activity change below about -50%; inconclusive = mostly about -30% to -49%; note: % is set by controls: 0 for no effect and ±100 for the full control effect
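Secreted IL-1B measured by AlphaLISA bead assay after 16 h compound exposure of THP-1 cells; compounds (final up to 57.5 uM) added 1 h before LPS (250 ng/mL) and ATP (1.25 mM) stimulation; lower signal means less secretion.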
TDP1 cell noCPT: qHTS for Inhibitors of human tyrosyl-DNA phosphodiesterase 1 (TDP1): qHTS in cells in absence of CPT; Potency, µM (doses to about 46.2 µM), for the others: at the highest dose activity change, negative = growth inhibition, usual class: inhibitors; 420,000 compounds, 15% hits; DT40 Tdp1-/- hTDP1 cells, no CPT, ATP luminescence, 48 h; note: potency is the fitted concentration of half-maximal effect; % is set by controls: 0 for no effect and ±100 for the full control effect; nearly all actives have a fitted effect of over 55% in size
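Chicken DT40 Tdp1-/- cells stably complemented with human TDP1 were seeded at 400 cells/well with DMSO in place of 20 nM camptothecin. After compound pinning, cells grew at least 48 hr at 37 °C; viability read by CellTiter-Glo luminescence.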
TGFb SMAD3 inh: blocks TGF-b signaling; HepG2 CAGA-GFP TGF-b/SMAD3 reporter, GFP fluorescence, 18 h; TGF-beta stimulated, 500 pg/mL final; Potency, µM (titrated, usually from 46.1 µM), for the others: at the top dose activity, negative = inhibition, usual class: inhibitors; 410,000 compounds, 1.2% hits; AID 588855; note: potency is the fitted concentration of half-maximal effect; % is set by controls: 0 for no effect and ±100 for the full control effect; nearly all actives have a fitted effect of over 65% in size
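GFP signal (ex488/em500-530) from TGF-beta-stimulated HEPG2 CAGA-GFP cells, 500 pg/mL final, 18 h at 37 degrees C in DMEM plus 1% FBS, normalized to unstimulated and DMSO-stimulated controls.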
TDP1 inh: blocks human tyrosyl-DNA phosphodiesterase 1. recombinant TDP1, AlphaScreen DNA substrate cleavage. AID 485290. 350,000 compounds, 0.28% hits. Potency, µM (top dose mostly 130 µM), for inactives: top-dose activity change, negative = inhibition, actives largely listed as inhibitors. Q9NUW8; note: potency is the fitted concentration of half-maximal effect; % is set by controls: 0 for no effect and ±100 for the full control effect; nearly all actives have a fitted effect of over 40% in size
Target sequence (Q9NUW8 whole entry, looked up): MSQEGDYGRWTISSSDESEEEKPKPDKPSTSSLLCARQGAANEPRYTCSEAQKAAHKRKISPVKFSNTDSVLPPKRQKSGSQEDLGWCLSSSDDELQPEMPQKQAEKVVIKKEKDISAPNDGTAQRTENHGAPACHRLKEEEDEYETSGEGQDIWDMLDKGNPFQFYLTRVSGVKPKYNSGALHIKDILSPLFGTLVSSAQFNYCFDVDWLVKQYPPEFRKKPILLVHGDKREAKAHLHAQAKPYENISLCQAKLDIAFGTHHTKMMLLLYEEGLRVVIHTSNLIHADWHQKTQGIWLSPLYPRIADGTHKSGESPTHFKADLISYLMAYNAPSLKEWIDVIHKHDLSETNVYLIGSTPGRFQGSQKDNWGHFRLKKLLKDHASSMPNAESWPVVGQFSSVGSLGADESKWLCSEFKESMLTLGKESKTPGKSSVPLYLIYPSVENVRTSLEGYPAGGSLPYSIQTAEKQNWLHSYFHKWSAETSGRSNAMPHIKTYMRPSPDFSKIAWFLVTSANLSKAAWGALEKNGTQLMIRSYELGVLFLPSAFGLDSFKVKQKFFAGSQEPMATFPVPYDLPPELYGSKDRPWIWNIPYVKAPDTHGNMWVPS
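Compounds were preincubated with Tdp1 (1 nM final) for 15 min at room temperature before substrate (15 nM final) started a 5 min reaction; beads (10 ug/ml final) were then added for 10 min before AlphaScreen detection.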
DT40 TDP1 CPT: growth inhibition of DT40 Tdp1-/-;hTDP1 cells with camptothecin (screen for TDP1 inhibitors); chicken DT40 Tdp1-/-;hTDP1 cells + 20 nM CPT, ATP luminescence, 48 h; Potency, µM (series often up to 46.2 µM), for the others: at the highest dose activity change, negative = growth inhibition, hits mostly inhibitors; 420,000 compounds, 12% hits; note: potency is the fitted concentration of half-maximal effect; % is set by controls: 0 for no effect and ±100 for the full control effect; nearly all actives have a fitted effect of over 55% in size
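Chicken DT40 Tdp1-/- cells stably complemented with human TDP1 were seeded at 400 cells/well in medium containing 20 nM camptothecin, exposed to pin-transferred compounds, and grown at 37 °C for at least 48 hr. Viability was read as ATP luminescence.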
* hit, by the source's call; [ ] = remark or other dose. Sampled rows, rich in hits. Any-hit rate of the full collection: about 19%. Unless noted, calls come from the whole dose curve; as a rule, active = well fitted curve in the direction sought with a large enough effect; inconclusive = small, poorly fitted or top-dose-only effect, or another doubt; inactive = no such curve, though single readings can be large; an effect the other way counts as inactive or inconclusive.

How did O=C1c2cccc(-c3ccc(C(F)(F)F)cc3)c2C2CCCCN12 (centres undefined) do in these assays?
HepG2 tox: -22.4%; IL1B secr inh: 47.9; TDP1 cell noCPT: inconclusive; TGFb SMAD3 inh: inconclusive; DT40 TDP1 CPT: inconclusive

How did COC(=O)c1nnn(CC(=O)Nc2ccc(Br)c(C)c2)c1N do in these assays?
HepG2 tox: -0.7%; TDP1 cell noCPT: -2.6%; TGFb SMAD3 inh: 1.1%; TDP1 inh: 0.0%; DT40 TDP1 CPT: -3.0%

What do the screens show for `COc1cc(C(=O)NCCOc2ccc(C)c(C)c2)cc(OC)c1OC`?
HepG2 tox: -29.2%; IL1B secr inh: -5.1; TDP1 cell noCPT: -10.8%; TGFb SMAD3 inh: -13.8%; DT40 TDP1 CPT: -19.3%

What do the screens show for `C[C@H]1COc2c(N3CCN(C)CC3)c(F)cc3c(=O)c(C(=O)O)cn1c23`?
HepG2 tox: -2.2%; IL1B secr inh: -9.3; TDP1 cell noCPT: 9.2µM*; TGFb SMAD3 inh: 13.8%; TDP1 inh: 8.7%; DT40 TDP1 CPT: inconclusive

How did COc1cc(NC(=O)c2ccc(C)c(Cl)c2)ccc1NC(=O)c1cc2ccccc2o1 do in these assays?
HepG2 tox: 2.5%; TDP1 cell noCPT: inconclusive; TGFb SMAD3 inh: -9.9%; DT40 TDP1 CPT: inconclusive

How did Cc1ccc(-n2nc(C(=O)Nc3ccc(C)c(F)c3)c3c4ccccc4n(C)c3c2=O)cc1 do in these assays?
HepG2 tox: 0.0%; TDP1 cell noCPT: 0.3%; TGFb SMAD3 inh: 27.3%; TDP1 inh: 2.3%; DT40 TDP1 CPT: 2.7%

What do the screens show for `CCOCCOC(=O)c1ccc(NC(=O)C2COc3ccccc3O2)cc1` (centres undefined)?
HepG2 tox: -3.3%; IL1B secr inh: 0.0; TDP1 cell noCPT: -3.8%; TGFb SMAD3 inh: inconclusive; TDP1 inh: -5.8%; DT40 TDP1 CPT: -26.4%

How did COc1ccc(/C=N/Nc2c(Cl)cc(Cl)cc2Cl)cc1CN1CCOCC1 do in these assays?
HepG2 tox: -32.2%; IL1B secr inh: -12.4; TDP1 cell noCPT: 14.6µM*; TGFb SMAD3 inh: inconclusive; TDP1 inh: 4.7%; DT40 TDP1 CPT: 16.4µM*

Results for COc1ccc2[nH]c(=O)c(CN(Cc3ccco3)C(c3nnnn3Cc3ccccc3)C(C)C)cc2c1 (centres undefined) ?
HepG2 tox: -8.5%; IL1B secr inh: -10.1; TDP1 cell noCPT: 20.6µM*; TGFb SMAD3 inh: 0.0%; TDP1 inh: 3.3%; DT40 TDP1 CPT: 18.4µM*

How did Cc1ccc(C)c(CN2C(=O)CSc3ccc(C(=O)N4CCCC4)cc32)c1 do in these assays?
HepG2 tox: -27.7%; IL1B secr inh: -20.7; TDP1 cell noCPT: inconclusive; TGFb SMAD3 inh: -27.0%; TDP1 inh: 2.8%; DT40 TDP1 CPT: inconclusive

What do the screens show for `O=C(/C=C/c1c(F)cccc1Cl)NCCCN1CCOCC1`?
HepG2 tox: 5.3%; IL1B secr inh: 16.1; TDP1 cell noCPT: 27.6%; TGFb SMAD3 inh: -1.2%; TDP1 inh: 2.2%; DT40 TDP1 CPT: -4.0%

How did CCOc1ccc(NC(=O)CC2SC(=O)N(c3ccccc3)C2=O)cc1 (centres undefined) do in these assays?
HepG2 tox: -1.3%; IL1B secr inh: -2.1; TDP1 cell noCPT: 2.91µM*; TGFb SMAD3 inh: -1.7%; TDP1 inh: 0.0%; DT40 TDP1 CPT: 1.16µM*

How did O=C(NN1C(=O)/C(=C/C=C/c2ccccc2)SC1=S)c1ccncc1 do in these assays?
HepG2 tox: -10.3%; IL1B secr inh: -71.6*; TDP1 cell noCPT: -29.1%; TGFb SMAD3 inh: 1.3%; TDP1 inh: 0.0%; DT40 TDP1 CPT: -8.8%

How did CCn1cc(S(=O)(=O)Nc2cc(C)ccc2F)cn1 do in these assays?
HepG2 tox: 2.1%; IL1B secr inh: 4.9; TDP1 cell noCPT: 10.3%; TGFb SMAD3 inh: 4.8%; TDP1 inh: 5.0%; DT40 TDP1 CPT: 0.5%

How did Cc1ccc(S(=O)(=O)N(CC(=O)NCc2ccncc2)C2CCCCC2)cc1 do in these assays?
HepG2 tox: 8.4%; IL1B secr inh: 8.1; TDP1 cell noCPT: 9.2µM*; TGFb SMAD3 inh: 0.0%; TDP1 inh: 4.2%; DT40 TDP1 CPT: 11.6µM*

How did CCOc1ccc2[nH]c(=O)c(CN(Cc3cccs3)Cc3nnnn3C(C)(C)C)cc2c1 do in these assays?
HepG2 tox: 1.3%; IL1B secr inh: inconclusive; TDP1 cell noCPT: 15.8µM*; TGFb SMAD3 inh: -12.7%; TDP1 inh: 1.0%; DT40 TDP1 CPT: 20.6µM*

Results for CCC(C)CCCCC(=O)N[C@@H](CCN)C(=O)N[C@H](C(=O)N[C@@H](CCN)C(=O)N[C@H]1CCNC(=O)C([C@@H](C)O)NC(=O)[C@@H](CCN)NC(=O)[C@H](CCN)NC(=O)[C@H](CC(C)C)NC(=O)[C@@H](CC(C)C)NC(=O)[C@H](CCN)NC1=O)[C@@H](C)O (some centres undefined) ?
TDP1 inh: 13.3%

Results for COc1ncc2nc(-c3cccs3)c(=O)n(C)c2n1 ?
TDP1 cell noCPT: 0.8%; DT40 TDP1 CPT: -28.1%

What do the screens show for `C=CC[C@H](CC(=O)OC(C)(C)C)C(=O)OC[C@@H]1CCCN1C(=O)[C@@H](CC=C)CC(=O)N[C@H](CO)Cc1ccccc1`?
HepG2 tox: -30.0%; IL1B secr inh: -0.8; TDP1 cell noCPT: inconclusive; TGFb SMAD3 inh: -16.3%; TDP1 inh: -1.1%; DT40 TDP1 CPT: 16.4µM*

What do the screens show for `COCCCNc1ncnc2sc(C(=O)N3CCCCC3)c(C)c12`?
TDP1 cell noCPT: inconclusive; DT40 TDP1 CPT: -12.9%[9.04 µM]

How did CC(=O)c1cccc(NC(=O)CCc2nc3sc4c(c3c(=O)[nH]2)CCCC4)c1 do in these assays?
HepG2 tox: 5.0%; IL1B secr inh: 28.5; TDP1 cell noCPT: 13µM*; TGFb SMAD3 inh: 0.0%; TDP1 inh: 0.0%; DT40 TDP1 CPT: inconclusive

Results for Cc1ccc(NC(=O)C(Cc2ccccc2)n2cccc2)cc1 (centres undefined) ?
HepG2 tox: -8.7%; IL1B secr inh: inconclusive; TDP1 cell noCPT: 23.1µM*; TGFb SMAD3 inh: -21.6%; TDP1 inh: 3.9%; DT40 TDP1 CPT: inconclusive

How did Cc1ccc(OC(C)c2nnc(N)s2)cc1Cl (centres undefined) do in these assays?
HepG2 tox: 0.2%; IL1B secr inh: 1.7; TDP1 cell noCPT: inconclusive; TGFb SMAD3 inh: 7.1%; TDP1 inh: 6.8%; DT40 TDP1 CPT: 20.6µM*

Results for COc1ccc2c(C)nc(Nc3nc(C)cc(C)n3)nc2c1 ?
HepG2 tox: -3.9%; IL1B secr inh: 9.8; TDP1 cell noCPT: 3.26µM*; TGFb SMAD3 inh: -20.1%; TDP1 inh: 2.2%; DT40 TDP1 CPT: 2.91µM*

High-throughput results from PubChem BioAssay.
